Measurements from PubChem BioAssay.
The source made the active and inactive calls.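 The calls were made as follows, unless noted: active = viability at or under a set limit in both replicates, limit being median viability minus 3 SD (cut at about 48% in these data, passing the limit was not always enough); inconclusive = at or under the limit in just one replicate; inactive = at or above the limit in both replicates.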

Tests used:
[1] = reduced viability of SK-BR-3 breast cancer cells – cell-based, 24 h, human, pilot screen (AID 572;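 active = viability at or below 10% of carrier control in both of two separate runs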;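 also: compound exposure lasted between 18 and 24 h rather than exactly 24 h; 100% = carrier-treated control wells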); details: SK-BR-3 viability, CellTiter-Glo luminescence, at 10 µM, stronger effect = lower value
[2] = HUVEC growth inhibition – cell-based, human, primary screen (AID 575;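 active = viability at or below 30% in both replicate assays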;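 also: 100% = median of untreated cell wells with 0.1% DMSO on each plate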); details: HUVEC proliferation, CellTiter-Glo luminescence, 72 h; at 10 µM; stronger effect = lower value
[3] = H69AR cell proliferation blockers – human, duplicate replicates, primary screen (AID 580); details: H69AR lung tumor cells viability, ATP luminescence, 72 h; at 10 µM; stronger effect = lower value;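 also: 100% = mean luminescence of untreated wells and 0% = no signal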
[4] = MRP1 drug-resistance reversers in H69AR cells – cell-based, doxorubicin co-treatment, pilot screen (AID 601;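 active = viability loss from added drug above about 55%, and viability with drug at most 40%, in both replicates, limit read from the data, passing the limit was not always enough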); details: CellTiter-Glo, 72 h, at 10 µM; for differential viability (reversal): stronger effect = higher value
[5] = yeast transport mutant growth inhibition pilot in 384-well plates, post-Golgi transport modulator project (AID 636; in the data active = inhibition above about 31%); details: absorbance 615 nm, about 18 h, stronger effect = higher value
[6] = growth suppression of yeast trafficking mutant, preliminary HTS, modulators of trafficking downstream of Golgi apparatus project, 1536-format plate, OD 615 nm (AID 637; in the data active = inhibition above about 30%); details: yeast transport mutant growth, absorbance 615 nm, 18 h; stronger effect = higher value
[7] = H69AR cells + 2 uM doxorubicin, measured here: viability with 2 uM doxorubicin, stronger effect = lower value
[8] = H69AR cells, compound alone cytotoxicity

Compound	viability [1]	viability [2]	viability [3]	differential viability (reversal) ([4]; H69AR cells + 2 uM doxorubicin)	viability [4, 7] [%]	viability [4, 8] [%]	inhibition [5]	inhibition [6]
COc1ccccc1N(CC(=O)NC1CCCC1)C(=O)CCC(=O)Nc1cc(C)on1	98% (inactive)	102% (inactive)	85.3% (inactive)	-1.76% (inactive)	87.1	85.3	-2% (inactive)	9.82% (inactive)
Nc1cc(N)nc(SCc2ccccc2)n1	94% (inactive)	90.8% (inactive)	85.6% (inactive)	-6.86% (inactive)	92.4	85.6	-0.68% (inactive)	9.27% (inactive)
Cn1c(=O)c2c(nc(SCC(=O)N3CCCc4ccccc43)n2C)n(C)c1=O	94% (inactive)	107% (inactive)	102% (inactive)	7.81% (inactive)	93.9	102	1.22% (inactive)	-2.73% (inactive)
COP(C)(=O)c1c(C)nn(-c2ccccc2)c1C (stereo unspecified)	122% (inactive)	104% (inactive)	96.3% (inactive)	1.8% (inactive)	94.5	96.3	0.39% (inactive)	1.15% (inactive)
CC(C)N(Cc1nc(-c2ccc(Cl)cc2)no1)C(=O)CN(C)S(=O)(=O)c1ccc(Cl)cc1	95% (inactive)	66.3% (inactive)	78.7% (inactive)	-7.31% (inactive)	86.1	78.7	-0.68% (inactive)	1.29% (inactive)
O=C(NCc1ccco1)c1cc2sccc2n1Cc1ccccc1	131% (inactive)	97.3% (inactive)	71.2% (inactive)	-18.5% (inactive)	89.7	71.2	3.01% (inactive)	14.2% (inactive)
Cc1csc(NC(=O)c2ccccc2C(=O)O)n1	103% (inactive)	108% (inactive)	95.3% (inactive)	-0.43% (inactive)	95.8	95.3	-2.27% (inactive)	1.27% (inactive)
CC1(C)S[C@@H]2[C@H](NC(=O)C(C(=O)O)c3ccccc3)C(=O)N2[C@H]1C(=O)O (stereo partly specified)	87% (inactive)	73.9% (inactive)	107% (inactive)	3.92% (inactive)	103	107	-1.43% (inactive)	-2.67% (inactive)
Cc1cnc(C(=O)Nc2ccccc2-n2cccc2)cn1	94% (inactive)	105% (inactive)	92.4% (inactive)	3.75% (inactive)	88.6	92.4	-7.6% (inactive)	-2.73% (inactive)
Cn1c(=O)cc(SCC(=O)NCc2cccnc2)c2ccccc21	92% (inactive)	109% (inactive)	92.7% (inactive)	8.73% (inactive)	83.9	92.7	-6.8% (inactive)	-1.82% (inactive)
CC(C)[N+]1(C)[C@@H]2CC[C@H]1CC(OC(=O)C(CO)c1ccccc1)C2 (stereo partly specified)	113% (inactive)	96% (inactive)	100% (inactive)	9.31% (inactive)	90.9	100	-6.36% (inactive)	-2.83% (inactive)
CCCC1CCC(C(=O)Nn2cnc3ccccc3c2=O)CC1 (stereo unspecified)	101% (inactive)	108% (inactive)	91.7% (inactive)	9.62% (inactive)	82	91.7	1.17% (inactive)	7.05% (inactive)
CCOC(=O)Cc1csc(NC(=O)c2cccc(OC)c2)n1	75% (inactive)	104% (inactive)	103% (inactive)	0.32% (inactive)	102	103	-5.75% (inactive)	-5.64% (inactive)
C=CCc1ccccc1OCC(O)CNC(C)C (stereo unspecified)	82% (inactive)	70.1% (inactive)	91.3% (inactive)	-8.68% (inactive)	100	91.3	-2.34% (inactive)	1.67% (inactive)
COc1cccc(NC(=O)N(Cc2ccco2)C(C)c2cccs2)c1 (stereo unspecified)	92% (inactive)	88.9% (inactive)	89.8% (inactive)	16.8% (inactive)	73	89.8	-0.52% (inactive)	-4.1% (inactive)
CCOc1cc(C2Nc3ccccc3C(=O)N2c2ccccc2OC)ccc1O (stereo unspecified)	98% (inactive)	105% (inactive)	95% (inactive)	0.125% (inactive)	94.9	95	-4.59% (inactive)	28.4% (inactive)
CC1CCCc2sc3nc(NCc4ccco4)n4ncnc4c3c21 (stereo unspecified)	104% (inactive)	79.2% (inactive)	83.3% (inactive)	-1.71% (inactive)	85	83.3	-3.97% (inactive)	20.3% (inactive)
Cc1nc(Sc2cccn2C)c(C(F)(F)F)c(=O)[nH]1	105% (inactive)	102% (inactive)	96.3% (inactive)	13.2% (inactive)	83.1	96.3	-6.58% (inactive)	2% (inactive)
O=C(Nc1cc(C(F)(F)F)ccc1N1CCCC1)c1ccc2c(c1)OCO2	72% (inactive)	92.9% (inactive)	98% (inactive)	0.92% (inactive)	97.1	98	-6.99% (inactive)	-5.09% (inactive)

Compound	viability [1]	viability [2]	viability [3]	differential viability (reversal) ([4]; H69AR cells + 2 uM doxorubicin)	viability [4, 7] [%]	viability [4, 8] [%]	inhibition [5]	inhibition [6]
CCN(CC)S(=O)(=O)c1ccc(NC(=O)Cn2cnc3ccccc3c2=O)cc1	87% (inactive)	85.9% (inactive)	93.8% (inactive)	8.02% (inactive)	85.8	93.8	0.96% (inactive)	-1.29% (inactive)
Cn1c(=O)n(CCC(=O)O)c2ccccc21	93% (inactive)	111% (inactive)	97.2% (inactive)	13.1% (inactive)	84.1	97.2	-7.67% (inactive)	5% (inactive)
COc1cc2cc(C(c3nnnn3C3CCCC3)N(C)C3CCCCC3)c(=O)[nH]c2cc1OC (stereo unspecified)	81% (inactive)	85.2% (inactive)	81.9% (inactive)	-4.31% (inactive)	86.2	81.9	-1.3% (inactive)	-2.13% (inactive)
CCCc1cc(=O)[nH]c(=S)[nH]1	101% (inactive)	97% (inactive)	84% (inactive)	2.76% (inactive)	81.2	84	0.78% (inactive)	0.17% (inactive)
COCCN(Cc1cc2cccc(C)c2[nH]c1=O)C(=O)c1ccccc1	95% (inactive)	118% (inactive)	102% (inactive)	7.6% (inactive)	94.1	102	-0.95% (inactive)	1.09% (inactive)
CC(C)(C)NCC(O)COc1cccc2c1C[C@H](O)[C@H](O)C2 (stereo partly specified)	82% (inactive)	85.3% (inactive)	97.1% (inactive)	4.26% (inactive)	92.8	97.1	2.86% (inactive)	1.83% (inactive)
Cc1nc(N)[nH]c(=O)c1CCC(=O)OCC(C)C	107% (inactive)	89.7% (inactive)	91.2% (inactive)	-2.31% (inactive)	93.5	91.2	-0.78% (inactive)	-0.66% (inactive)
Cc1cccc(NC(=O)CC2CCC2)c1	87% (inactive)	102% (inactive)	99.8% (inactive)	-2.9% (inactive)	103	99.8	-5.75% (inactive)	4.55% (inactive)
CCc1nnc(NC(=O)CSc2nnc(-c3ccccc3OC)n2-c2ccccc2)s1	77% (inactive)	108% (inactive)	85.2% (inactive)	-1.85% (inactive)	87	85.2	-1.73% (inactive)	-1.45% (inactive)
Cc1cnc(C(=O)NCCc2ccc(S(=O)(=O)NC(=O)NC3CCCCC3)cc2)cn1	94% (inactive)	94.9% (inactive)	89.3% (inactive)	-16.6% (inactive)	106	89.3	1.04% (inactive)	2% (inactive)
O=C(CCCCn1c(=O)c2ccccc2n(Cc2ccc(Cl)cc2)c1=O)NCc1ccco1	100% (inactive)	38.6% (inactive)	29.6% (active)	-13.4% (inactive)	43	29.6	-1.17% (inactive)	-2.95% (inactive)
Cn1c(=O)c2c(nc(NCCNC(=O)c3ccco3)n2Cc2ccccc2Cl)n(C)c1=O	80% (inactive)	112% (inactive)	72.5% (inactive)	5.75% (inactive)	66.7	72.5	-7.57% (inactive)	-4.36% (inactive)
O=c1oc2cc(O)ccc2c2oc3cc(O)ccc3c12	108% (inactive)	85.1% (inactive)	99.4% (inactive)	6.57% (inactive)	92.8	99.4	-5.19% (inactive)	5.17% (inactive)
CCSC(SCC)[C@H](O)[C@@H](O)[C@H](O)[C@H](O)CO	103% (inactive)	104% (inactive)	101% (inactive)	6.02% (inactive)	94.8	101	-5.19% (inactive)	0% (inactive)
N#CCC(=O)N1CCn2c1nc1ccccc12	99% (inactive)	95% (inactive)	87.7% (inactive)	-0.78% (inactive)	88.5	87.7	0.13% (inactive)	0.33% (inactive)
COc1cc(C(=O)Nc2cc(-c3ccccc3)[nH]n2)cc(OC)c1OC	107% (inactive)	68.3% (inactive)	26% (active)	-45.8% (inactive)	71.7	26	-4.27% (inactive)	-1.27% (inactive)
CCN(CC)S(=O)(=O)c1cccc(-c2nnc(SCCOc3ccccc3C)o2)c1	75% (inactive)	89% (inactive)	87.9% (inactive)	18.7% (inactive)	69.3	87.9	-2.6% (inactive)	8.36% (inactive)
COCCSc1nnc(NC(=O)CSCc2ccccc2)s1	102% (inactive)	103% (inactive)	93.1% (inactive)	6.87% (inactive)	86.3	93.1	-11% (inactive)	0.97% (inactive)
